# Results filed as inconclusive are left out. Where a call stands in place of a potency, no number is given. Calls of active or inactive are those of the source. Calls follow the shape of the dose curve; as a rule, active = well fitted cell-killing curve with a large enough effect; inconclusive = small, poorly fitted or top-dose-only effect; inactive = no such curve, though single readings can be large or run the other way.
# Assay: qHTS of pediatric cancer cell lines to identify multiple opportunities for drug repurposing: Primary screen for SJ-GBM2 cells (AID 1347091)
# Conditions: SJ-GBM2 viability, CellTiter-Glo luminescence, 48 h; series mostly up to 46 µM
# From the text: Drug repurposing or repositioning has been offered as a strategy for drug development in oncology programs. This approach has special potential for childhood cancers and other rare or orphan diseases, where the expected return on new drug development has been a disincentive to pharmaceuticals.
# In this project we exploit the poly-pharmacology of drugs to discover new indications via phenotypic screening of a panel of 19 well-characterized cell lines derived from solid tumors seen in children and adolescents. The goal is to identify approved drugs with previously unrecognized anticancer properties that has the potential to reveal new mechanisms and biological processes involved in carcinogenesis or drug resistance. We employed a titration-based paradigm (quantitative high-throughput screening or qHTS), where all compounds were tested at multiple concentrations for their effect on cell viability. Concentration-response curves (CRCs) were derived directly from the primary screen, and both potency and efficacy values were used to identify compounds with robust bioactivity profiles. We screened the NIH Chemical Genomics Center (NCGC) Pharmaceutical Collection (NPC) and Mechanism Interrogation Plate (MIPE) small molecule collections of approved and investigational compounds against these cell lines; and measured metabolically active cells after 48 hours of compound treatment as a proxy for cell viability.
# Assay Submitter: Nathalia J. Martinez, National Center for Advancing Translational Sciences, National Institutes of Health, Rockville, MD, USA; email: natalia.martinez@nih.gov
# [1] Shen, M et al. Quantitative high-throughput phenotypic screening of pediatric cancer cell lines identifies multiple opportunities for drug repurposing. Oncotarget 2017 Dec 19;9(4):4758-4772. PMID 29435139.
# The cells were obtained from University of North Carolina (UNC), Pediatric Preclinical Testing Program (PPT), and Coriell Institute (CI).
# qHTS cell viability assay:
# Cells were assayed in growth media at a density of 500-1,000 cells/well. Five microliters of cells were dispensed into 1,536-well, white, solid-bottom, TC-treated plates (Greiner Bio One) using a multidrop dispenser and incubated at 37 degrees C, 5% CO2, under a humidified atmosphere for 5 hours. Twenty-three nanoliters of compounds and controls (neutral control DMSO or positive control bortezomib at final concentration of 2.3 µM) were subsequently transferred by Kalypsys pintool. For primary screens, the MIPE collection was tested at 11-point dilutions (final concentrations range from 0.78 nM to 46 µM) and the NPC collection at 8-point dilutions (final concentrations range from 0.59 nM to 46 µM). Compounds tested in follow-up screens were assayed at 11-point dilutions. Cells were incubated for 48 hours, followed by addition of 3 uL of CellTiter-Glo (Promega). After a 15 min incubation at room temperature, samples were analyzed for luminescence intensity using a ViewLux High-throughput CCD imager equipped with clear filters.
# Potency is read from the fitted curve at half-maximal effect.
row,SMILES,Potency
1,CN(C)c1ccc(Nc2nc(N)n(C(=O)c3c(F)cccc3F)n2)cc1,16.6 µM (active)
2,Cc1c(CCOc2ccc(C(=O)O)cc2)c2cc(Cl)ccc2n1C(c1ccccc1)c1ccccc1,inactive
3,O=C1CCC(N2C(=O)c3ccccc3C2=O)C(=O)N1 (stereo not given),inactive
4,CCOc1ccn(-c2ccc(F)cc2)c(=O)c1C(=O)Nc1ccc(Oc2ccnc(N)c2Cl)c(F)c1,0.059 µM (active)
5,O=C(Nc1ccc(F)c(C(F)(F)F)c1)Nc1nnc(-c2ccncc2)s1,inactive
6,O=C1[C@H](Cc2ccc(O)cc2)N2C(=O)CCN(C(=O)NCc3ccccc3)[C@H]2CN1Cc1cccc2ccccc12,10.5 µM (active)
7,CS(=O)(=O)c1ccc(C(=O)Nc2ccc(Cl)c(-c3ccccn3)c2)c(Cl)c1,inactive
8,CC(C[N+](C)(C)C)OC(N)=O (stereo not given),inactive
9,CCCc1nc2c(C)cc(-c3nc4ccccc4n3C)cc2n1Cc1ccc(-c2ccccc2C(=O)O)cc1,inactive
10,O=c1[nH]cnc2[nH]ncc12,inactive
11,CNCc1ccc(-c2[nH]c3cc(F)cc4c3c2CCNC4=O)cc1,inactive
12,Cc1n[nH]c(C)c1Cc1sc2c(c1C(=O)N1C[C@H](O)CO1)c(=O)n(C)c(=O)n2CC(C)C,inactive
13,COc1nc(-c2ccc3c(c2)OCO3)n(-c2ccc(NC(=O)CSc3ccccc3)cc2)n1,inactive
14,O=C1CCc2cc(OCCCCc3nnnn3C3CCCCC3)ccc2N1,inactive
15,Cn1c(=O)c(F)c(Nc2ccc(I)cc2F)c2c(=O)n(C[C@@H](O)CO)cnc21,inactive
16,O=C(NOC[C@H](O)CO)c1ccc(F)c(F)c1Nc1ccc(I)cc1F,inactive
17,CS(=O)(=O)Oc1ccc2c(NC(N)=O)c(C(=O)c3ccc(Cl)cc3Cl)oc2c1,3.32 µM (active)
18,NCCc1ccc(O)c(O)c1,inactive
19,CN(C(=O)c1ccc(F)cc1C(F)(F)F)C1CCN(c2nnc(-c3ccnn3C)c3ccccc23)CC1,inactive
20,NS(=O)(=O)c1cc2c(cc1Cl)NC=NS2(=O)=O,inactive

row,SMILES,Potency
1,CCc1ccc(CCOc2ccc(CC3SC(=O)NC3=O)cc2)nc1 (stereo not given),inactive
2,Oc1ccc(C2CNCCc3c2cc(O)c(O)c3Cl)cc1 (stereo not given),inactive
3,O=C(C=Cc1ccc(/C=C/C(=O)Nc2ccc(C3=NCCN3)cc2)cc1)Nc1ccc(C2=NCCN2)cc1,inactive
4,S=C(NCc1ccc2c(c1)OCO2)N1CCN(c2ncnc3c2oc2ccccc23)CC1,inactive
5,CCn1c(-c2nonc2N)nc2c(C#CC(C)(C)O)ncc(OC[C@H]3CCCNC3)c21,23.5 µM (active)
6,N#Cc1ccc(C(c2ccc(C#N)cc2)n2cncn2)cc1,inactive
7,CCOc1cc(N2CCC(O)CC2)ccc1Nc1ncc2c(n1)N(C)c1ccccc1C(=O)N2C,0.132 µM (active)
8,Clc1ccc(Nc2nnc(Cc3ccncc3)c3ccccc23)cc1,inactive
9,Oc1cccc(-c2nc(N3CCOCC3)c3oc4ncccc4c3n2)c1,0.0855 µM (active)
10,CCC(C)n1ncn(-c2ccc(N3CCN(c4ccc(OC[C@H]5CO[C@](Cn6cncn6)(c6ccc(Cl)cc6Cl)O5)cc4)CC3)cc2)c1=O (stereo not given in full),1.66 µM (active)
11,CCCCCCCc1ccc(CCc2cccc(O)c2C(=O)O)cc1,23.5 µM (active)
12,NC(=O)c1ccc(-c2nc(-c3ccc4c(c3)OCCO4)c(-c3ccccn3)[nH]2)cc1,inactive
13,CNC(=O)c1ccccc1Sc1ccc2c(/C=C/c3ccccn3)n[nH]c2c1,5.31 µM (active)
14,NCCCC(N)(C(=O)O)C(F)F (stereo not given),inactive
15,CCCS(=O)(=O)Nc1ccc(F)c(C(=O)c2c[nH]c3ncc(-c4ccc(Cl)cc4)cc23)c1F,18.7 µM (active)
16,CCCCNc1cc(C(=O)O)cc(S(N)(=O)=O)c1Oc1ccccc1,inactive
17,Cc1ccccc1C(OCCN(C)C)c1ccccc1 (stereo not given),inactive
18,O=C(C1CC1)N1CC[C@@H](Cn2c(-c3ccc(-c4ccc5occc5c4)cc3)nc3cnccc32)C1,8.33 µM (active)
19,CC(C=CC1=C(C)CCCC1(C)C)=CC=CC(C)=CC(=O)O,inactive
20,Cc1cc(C=c2sc3nc4ccccc4n3c2=O)c(C)n1-c1ccccc1,inactive
